The full list was thinned out, with hits kept by preference.
TbREL1 inh = TbREL1 inhibition, primary screen; TbREL1 RNA ligation, FRET fluorescence; inhibition, % at 9.66 µM; actives 0.49% (n = 89,000);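 active means inhibition above the mean inhibition across all screened compounds plus 3 SD, cut at about 11% in these data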
Target sequence (P86926 whole entry, looked up): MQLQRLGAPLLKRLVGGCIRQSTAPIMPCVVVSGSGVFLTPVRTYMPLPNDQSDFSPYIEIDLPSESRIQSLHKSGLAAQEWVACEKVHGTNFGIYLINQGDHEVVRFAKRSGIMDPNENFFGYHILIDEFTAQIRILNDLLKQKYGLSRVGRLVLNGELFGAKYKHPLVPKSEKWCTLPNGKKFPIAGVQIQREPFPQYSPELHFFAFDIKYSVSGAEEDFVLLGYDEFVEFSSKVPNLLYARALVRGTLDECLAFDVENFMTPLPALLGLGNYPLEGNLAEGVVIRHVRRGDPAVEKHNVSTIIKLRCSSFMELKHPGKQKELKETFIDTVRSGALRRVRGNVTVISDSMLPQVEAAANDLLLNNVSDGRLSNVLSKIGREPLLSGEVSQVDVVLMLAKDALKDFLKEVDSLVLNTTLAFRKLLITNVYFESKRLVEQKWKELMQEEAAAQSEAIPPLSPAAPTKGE
Large screens that a line does not name were inactive.

CN1CCCCC(NC(=O)c2ccc(F)cc2)C1=O (configuration not stated)	none
COc1ccc(CN(C)CCc2ccccn2)c(OC)c1OC	TbREL1 inh 18
O=C(O)CCCN1C(=O)/C(=C\c2ccc(-c3nc4ccccc4s3)o2)SC1=S	none
CCc1c(C(=O)C(C)O)c2n3c1CCC[C@@H]3CC2 (some centres not stated)	none
CCCN1CNc2c(c(=O)[nH]c(=S)n2CCc2cccc(Cl)c2Cl)C1	none
O=C1c2sc3nc4n(c(=O)c3c2CCC1Br)CCCCC4 (configuration not stated)	TbREL1 inh 16.1
Cc1ccccc1CS(=O)(=O)Cc1ccc(C(=O)Nc2ccc(F)cc2)o1	none
Cc1ccc(S(=O)(=O)N(CCc2ccccc2)CC(=O)N2CCOCC2)cc1	none
CCOC(=O)c1csc(NC(=O)C2CCCN(S(=O)(=O)c3ccc(Br)s3)C2)n1 (configuration not stated)	none
CN1C2=N[C@@H](c3ccc4ccccc4c3)CC(=O)N2/C(=C\c2ccccc2)[C@H]1c1ccccc1	none
CC(C)c1csc2nc3n(c(=O)c12)CCCCC3	none
Cn1c(=O)[nH]c2c(Br)nccc21	none
C=CC[C@@H](Cc1ccc(F)cc1)C(=O)OC[C@@H]1CCCN1C(=O)[C@@H](CC=C)CC(=O)NCCO	none
C[C@H]1[C@@H](OC(=O)Nc2ccccc2Cl)CC[C@@]23CCCN2C(=O)CCC[C@@H]13	none
COCCN(C(=O)COC(=O)c1cc2c(s1)CCC2)c1c(N)n(Cc2ccccc2)c(=O)[nH]c1=O	TbREL1 inh 26.8
CCOC(=O)CC1c2nc3ccccc3cc2CN1C(=O)OCC (configuration not stated)	none
Cc1ccccc1OCC(O)CNC1CCC(NCC(O)COc2ccccc2C)CC1 (configuration not stated)	TbREL1 inh 17
CSCCCNC(=O)C1CCN(S(=O)(=O)c2ccc3[nH]c(=O)oc3c2)CC1	none
COC(=O)[C@]12C[C@H](CC(=O)NCc3cccc4ccccc34)C(=O)N(Cc3ccccc3)C1=C[C@H](COCc1ccccc1)O[C@@H]2C	none
C[C@@H]1CN=C2N(CCNC(=O)CCC3CCCCC3)[C@H](Cc3ccc(O)cc3)CN21	none
O=C(Nc1ccc2ncccc2c1)c1cc(-c2ccc(Cl)cc2)nc2ccccc12	none
CCOc1ccc(-n2c(SCC(=O)Nc3ccc(S(=O)(=O)Nc4nccs4)cc3)nnc2-c2ccccc2)cc1	none
C[C@H](O)[C@@H]1CN2CCc3c([nH]c4c(-c5ccccc5)cccc34)[C@@H]2C[C@@H]1N(C)C(=O)Nc1ccccc1	none
CC1CCC(C(C)C)C(OC(=O)Cn2c(-c3ccc(Br)cc3)[n+](C)c3ccccc32)C1 (configuration not stated)	none
COCCN(C(=O)COC(=O)c1cnc(C)cn1)c1c(N)n(Cc2ccccc2)c(=O)[nH]c1=O	none
COc1cc(O)c2c(=O)c3c(O[C@H]4O[C@@H](CO)[C@H](O)[C@@H](O)[C@@H]4O)ccc(O)c3oc2c1	none
CCCCCCCN1C=CC(=O)CC1	none
Cc1ccc(C)c(NC(=O)CN(C)C(=O)Cc2ccccc2)c1	none
O=C(NN=Cc1cccc(OCc2ccccc2)c1)c1cc(-c2ccc(Cl)cc2)n[nH]1	none
O=C(Nc1cccs1)OC1CC2CC1[C@H]1CCCCN1C2 (some centres not stated)	none
CCC(C)n1c(NC(=O)c2ccccc2)c(C#N)c2nc3ccccc3nc21 (configuration not stated)	TbREL1 inh 11.6
COc1cccc2cc3c(nc12)C[C@@H]1CCCC(=O)N2CCC[C@@]12C3	none
O=c1cc(-c2ccc(O)c(O)c2)oc2cc(O)c([C@@H]3O[C@H](CO)[C@@H](O)[C@H](O)[C@H]3O)c(O)c12	TbREL1 inh 48
Oc1cccc(C=NCc2ccccc2)c1O	TbREL1 inh 12
CN(C(=O)/C=C/c1ccco1)c1ccccc1C(=O)O	none
COc1ccccc1NC(=O)OC1CC2CC1[C@H]1CCCCN1[C@H]2C (some centres not stated)	none
CCn1c(SCc2c(F)cccc2F)nc2sc3c(c2c1=O)CCCC3	none
Cc1cccc2sc(N(CCCN(C)C)C(=O)c3ccc(C(=O)c4ccccc4)cc3)nc12	none
OC(CNC1Cc2ccccc2C1)COc1ccc(F)cc1 (configuration not stated)	none
CSCCC(NC(=O)COc1ccccc1)C(=O)OCC(=O)c1ccccc1 (configuration not stated)	none
C=CC[C@@H](Cc1ccc(F)cc1)C(=O)OC[C@@H]1CCCN1C(=O)[C@H](CC=C)CC(=O)N[C@H](CO)Cc1ccccc1	TbREL1 inh 22.6
C[C@H]1[C@@H](NC(=O)/C=C/c2ccccc2)CC[C@@]23CCCN2C(=O)CCC[C@@H]13	none
CC(C)C[C@H](NC1(C(=O)NC2CCCCC2)CCCCC1)C(=O)NCCc1c[nH]c2ccccc12	none
O=C1CC(=O)N(Cc2ccco2)C(=O)N1	TbREL1 inh 70
CCn1c(SCC(=O)NN=Cc2c(C)nn(-c3ccccc3)c2C)nnc1-c1ccc(OC)c(OC)c1	none
CC(=O)c1ccc2c(c1)OCCOCCOCCO2	none
COc1ccc(/C=N/NC(=O)c2cccnc2)cc1	none
CC(=O)Nc1ccc(OCC(O)CNC2CCCC2)cc1 (configuration not stated)	none
O=C1C2C(C(=O)N1Cc1ccco1)C1C=CC2C12CC2 (configuration not stated)	none
CC(C)C[C@H]1CNC(=S)N1CC1CCCN1C[C@H](CC(C)C)N1C[C@H](Cc2ccccc2)N(CC2CCCCCC2)C1=S (some centres not stated)	none
COc1ccccc1C(=O)N1CCN(C(=O)[C@@H](Cc2ccccc2)NC(=O)[C@H]2O[C@@H](n3ccc(N)nc3=O)[C@H](O)[C@@H]2O)CC1	none
O=C(C1CCN(S(=O)(=O)c2ccc3[nH]c(=O)oc3c2)CC1)N1CCCC1	none
C[C@H]1CCCN1c1ccc2c(c1)OCCCN(C1CC1)S2(=O)=O	none
COc1ccc(/C=C/C(=O)OCC(=O)c2ccc3c(c2)NC(=O)CO3)c(OC)c1	none
Cc1ccc(C)c(NC(=O)CN(C)C(=O)c2ccc(Cl)nc2)c1	TbREL1 inh 11
COc1ccc(-c2c(O)c(C#N)c(-c3ccccc3)n(-c3ccc(OC)cc3)c2=O)cc1	none
C#CCOCCOCCOCCNc1nc(N2CCN(C(=O)[C@H]([C@@H](C)CC)n3cc(CCCCN)nn3)CC2)nc(N2CCN(C(=O)[C@H](C)n3cc(CCC(=O)O)nn3)CC2)n1	none
Cc1cc(NS(=O)(=O)c2ccc(NC(=O)CSc3nc4sc(C)c(C)c4c(=O)n3Cc3ccco3)cc2)nc(C)n1	none
COc1cccc(-c2nnc(SCC(=O)Nc3ccc(OCc4ccccc4)cc3)n2Cc2ccco2)c1	none
COc1c(O)cc2oc(-c3ccc(O)cc3)cc(=O)c2c1O	none
CCOc1ccc2nc(N(CCCN(C)C)C(=O)c3ccc(S(=O)(=O)N4CCCC4)cc3)sc2c1	none
NC(=O)c1ccccc1OCc1nc2ccccc2s1	none
c1ccc2sc(-c3csc4c3CCNC4)nc2c1	none
O=C(O)c1cc(N2N=C(C(F)(F)F)/C(=C/C=C/c3ccco3)C2=O)ccc1Cl	TbREL1 inh 98
CC[C@@H](C)[C@@H]1CN([C@@H](C)CN2CCC[C@H]2CN2C(N)=NC[C@@H]2Cc2ccccc2)C(=N)N1CCCC1CCCC1	none
CC(C)(C)c1cccc(N/C(=C\C(=O)c2ccccc2)c2ccccc2)c1	none
